Data published in the supplement of paper PMC10849652.
About 8,800 targets were measured; listed, in parts, are those with a hit and a random draw of the rest. About 0.5% of all pairs of compound and target were hits. A number with no mark means an inactive call.

compound: O=C1NC(=O)C(c2cnc3ccccn23)=C1c1cn2c3c(cc(F)cc13)CN(C(=O)N1CCCCC1)CC2; assay: log2 fold change, soluble protein after heating vs DMSO (PISA); higher = thermal stabilisation; K562 lysate, 10 uM; active = over 0.2 and 3.5 SD of the protein, either way, in both replicates (recomputed)
Summary of the method: (§1)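 K562 pellets were dounce-homogenised in PBS pH 7.4 containing 1 mM MgCl2, and the crude extract, at 1 mg/mL protein, was exposed to 10 μM compound for 30 min. Aliquots were heated for 3 min across 48°C-58°C, pooled, brought to 0.5% NP-40 at 4°C and spun at 21,000xg for 90 min, with the supernatant taken as soluble protein. TMTpro 16plex LC-MS/MS with equalised channel sums quantified that protein. Values are log-two fold changes in thermal stability relative to solvent controls, taken from duplicates.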

Sequence of UniProt Q8TCD6 (Q8TCD6 whole entry, looked up): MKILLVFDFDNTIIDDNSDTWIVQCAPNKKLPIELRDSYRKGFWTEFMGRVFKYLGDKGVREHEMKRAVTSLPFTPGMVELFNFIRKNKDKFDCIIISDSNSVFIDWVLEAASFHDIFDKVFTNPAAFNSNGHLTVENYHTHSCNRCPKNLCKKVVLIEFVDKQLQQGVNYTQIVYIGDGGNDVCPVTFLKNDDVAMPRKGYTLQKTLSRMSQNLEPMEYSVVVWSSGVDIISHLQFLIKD
Sequence of UniProt P78527 (P78527 whole entry, looked up): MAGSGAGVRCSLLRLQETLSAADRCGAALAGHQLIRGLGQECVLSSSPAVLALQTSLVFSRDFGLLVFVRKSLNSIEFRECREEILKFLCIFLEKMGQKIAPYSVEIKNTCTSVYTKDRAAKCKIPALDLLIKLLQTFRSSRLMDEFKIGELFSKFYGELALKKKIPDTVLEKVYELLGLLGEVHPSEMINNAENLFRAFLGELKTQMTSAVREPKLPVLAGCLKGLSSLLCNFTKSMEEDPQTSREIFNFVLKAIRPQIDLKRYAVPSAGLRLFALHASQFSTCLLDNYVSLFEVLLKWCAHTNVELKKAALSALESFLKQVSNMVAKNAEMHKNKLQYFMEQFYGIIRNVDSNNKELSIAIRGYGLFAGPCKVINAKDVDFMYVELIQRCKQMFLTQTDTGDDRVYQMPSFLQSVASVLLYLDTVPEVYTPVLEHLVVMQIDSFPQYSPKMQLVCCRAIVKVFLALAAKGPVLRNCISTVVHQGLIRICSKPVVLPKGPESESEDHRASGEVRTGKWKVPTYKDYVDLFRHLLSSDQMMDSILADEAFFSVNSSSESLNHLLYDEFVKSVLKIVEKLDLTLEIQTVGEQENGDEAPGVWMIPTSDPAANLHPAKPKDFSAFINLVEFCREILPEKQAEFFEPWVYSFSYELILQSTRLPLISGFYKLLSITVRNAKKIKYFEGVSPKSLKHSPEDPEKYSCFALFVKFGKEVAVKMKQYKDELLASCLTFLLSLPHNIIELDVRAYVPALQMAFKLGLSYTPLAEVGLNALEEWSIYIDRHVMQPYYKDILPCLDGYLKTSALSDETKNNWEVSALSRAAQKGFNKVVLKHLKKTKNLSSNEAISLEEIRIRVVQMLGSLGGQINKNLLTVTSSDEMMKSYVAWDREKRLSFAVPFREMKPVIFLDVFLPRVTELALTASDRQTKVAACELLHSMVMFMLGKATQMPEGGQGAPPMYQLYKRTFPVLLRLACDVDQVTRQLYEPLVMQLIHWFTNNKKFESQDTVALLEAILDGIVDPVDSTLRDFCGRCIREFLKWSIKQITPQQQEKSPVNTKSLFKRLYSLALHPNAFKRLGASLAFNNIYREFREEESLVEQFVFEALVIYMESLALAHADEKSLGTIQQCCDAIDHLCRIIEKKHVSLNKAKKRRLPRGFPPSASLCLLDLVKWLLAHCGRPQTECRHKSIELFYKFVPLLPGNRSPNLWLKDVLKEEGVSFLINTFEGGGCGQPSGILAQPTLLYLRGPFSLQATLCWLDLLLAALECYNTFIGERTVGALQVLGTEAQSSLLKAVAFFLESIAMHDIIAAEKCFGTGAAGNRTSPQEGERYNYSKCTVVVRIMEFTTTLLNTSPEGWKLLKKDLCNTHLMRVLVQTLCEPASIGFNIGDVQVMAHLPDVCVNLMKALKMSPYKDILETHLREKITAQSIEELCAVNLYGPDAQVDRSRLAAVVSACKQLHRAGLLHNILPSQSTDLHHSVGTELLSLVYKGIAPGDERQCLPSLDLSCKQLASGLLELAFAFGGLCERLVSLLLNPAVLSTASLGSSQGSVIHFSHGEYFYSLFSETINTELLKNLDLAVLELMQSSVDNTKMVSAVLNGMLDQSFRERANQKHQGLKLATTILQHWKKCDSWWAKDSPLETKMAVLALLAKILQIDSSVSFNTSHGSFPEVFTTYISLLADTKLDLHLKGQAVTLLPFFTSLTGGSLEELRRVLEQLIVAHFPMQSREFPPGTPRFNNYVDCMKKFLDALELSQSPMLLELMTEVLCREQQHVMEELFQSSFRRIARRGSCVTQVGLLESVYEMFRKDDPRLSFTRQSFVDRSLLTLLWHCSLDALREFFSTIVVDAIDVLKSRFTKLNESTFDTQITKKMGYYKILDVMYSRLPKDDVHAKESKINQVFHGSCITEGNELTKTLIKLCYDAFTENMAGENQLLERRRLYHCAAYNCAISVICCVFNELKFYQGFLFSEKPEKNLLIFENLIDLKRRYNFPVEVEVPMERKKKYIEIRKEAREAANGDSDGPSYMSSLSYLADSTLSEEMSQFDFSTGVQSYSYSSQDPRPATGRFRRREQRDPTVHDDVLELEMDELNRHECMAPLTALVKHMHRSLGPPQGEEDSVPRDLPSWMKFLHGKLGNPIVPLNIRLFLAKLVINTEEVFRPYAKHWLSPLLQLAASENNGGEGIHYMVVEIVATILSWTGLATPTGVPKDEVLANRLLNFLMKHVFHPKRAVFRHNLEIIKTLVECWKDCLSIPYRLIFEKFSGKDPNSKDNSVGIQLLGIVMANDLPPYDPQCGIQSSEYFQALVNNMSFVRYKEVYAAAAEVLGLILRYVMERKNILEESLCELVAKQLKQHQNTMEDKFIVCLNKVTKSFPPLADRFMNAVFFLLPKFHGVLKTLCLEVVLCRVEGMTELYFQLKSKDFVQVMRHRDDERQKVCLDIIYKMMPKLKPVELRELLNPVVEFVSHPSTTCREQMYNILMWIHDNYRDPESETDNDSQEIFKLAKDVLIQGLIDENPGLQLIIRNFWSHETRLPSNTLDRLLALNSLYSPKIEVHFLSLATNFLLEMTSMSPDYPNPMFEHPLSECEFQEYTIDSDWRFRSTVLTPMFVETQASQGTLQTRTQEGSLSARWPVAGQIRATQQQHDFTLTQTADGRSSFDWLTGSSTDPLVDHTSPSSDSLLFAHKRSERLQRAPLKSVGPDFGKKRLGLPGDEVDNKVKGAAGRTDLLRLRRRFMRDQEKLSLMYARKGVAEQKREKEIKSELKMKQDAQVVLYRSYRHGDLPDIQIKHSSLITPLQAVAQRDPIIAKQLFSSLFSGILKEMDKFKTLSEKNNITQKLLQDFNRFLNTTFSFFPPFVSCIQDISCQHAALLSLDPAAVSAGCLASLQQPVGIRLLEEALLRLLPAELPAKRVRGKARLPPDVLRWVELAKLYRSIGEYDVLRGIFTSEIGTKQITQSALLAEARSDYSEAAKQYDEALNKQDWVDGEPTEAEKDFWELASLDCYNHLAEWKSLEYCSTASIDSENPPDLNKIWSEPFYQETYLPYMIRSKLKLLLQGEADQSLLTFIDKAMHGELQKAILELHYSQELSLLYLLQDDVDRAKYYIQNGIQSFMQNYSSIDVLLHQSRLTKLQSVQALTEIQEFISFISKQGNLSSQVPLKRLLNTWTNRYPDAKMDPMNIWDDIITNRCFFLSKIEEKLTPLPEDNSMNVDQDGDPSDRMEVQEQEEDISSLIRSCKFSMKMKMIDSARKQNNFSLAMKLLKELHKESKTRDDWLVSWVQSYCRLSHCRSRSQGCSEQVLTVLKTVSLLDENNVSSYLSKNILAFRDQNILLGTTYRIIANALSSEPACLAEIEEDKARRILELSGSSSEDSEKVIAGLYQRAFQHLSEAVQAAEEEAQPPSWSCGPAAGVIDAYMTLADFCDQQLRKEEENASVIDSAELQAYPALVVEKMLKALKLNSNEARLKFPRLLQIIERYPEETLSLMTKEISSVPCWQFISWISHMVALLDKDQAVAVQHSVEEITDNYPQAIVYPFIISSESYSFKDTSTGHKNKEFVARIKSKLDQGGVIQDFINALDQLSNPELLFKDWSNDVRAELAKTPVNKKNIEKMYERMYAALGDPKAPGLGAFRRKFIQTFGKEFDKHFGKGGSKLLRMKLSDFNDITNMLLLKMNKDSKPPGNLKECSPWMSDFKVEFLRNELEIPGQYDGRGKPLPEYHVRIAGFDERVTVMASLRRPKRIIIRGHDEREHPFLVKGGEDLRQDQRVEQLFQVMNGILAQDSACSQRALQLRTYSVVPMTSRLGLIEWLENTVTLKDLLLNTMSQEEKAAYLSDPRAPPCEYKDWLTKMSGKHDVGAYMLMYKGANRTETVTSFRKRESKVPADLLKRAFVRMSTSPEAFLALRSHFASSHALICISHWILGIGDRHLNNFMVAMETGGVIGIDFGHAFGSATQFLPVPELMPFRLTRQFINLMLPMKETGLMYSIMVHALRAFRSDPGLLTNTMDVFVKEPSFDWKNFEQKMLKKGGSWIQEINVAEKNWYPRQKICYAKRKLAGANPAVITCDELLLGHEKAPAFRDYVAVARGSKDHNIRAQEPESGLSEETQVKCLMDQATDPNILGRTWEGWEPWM
Sequence of UniProt Q9UHX1 (Q9UHX1 whole entry, looked up): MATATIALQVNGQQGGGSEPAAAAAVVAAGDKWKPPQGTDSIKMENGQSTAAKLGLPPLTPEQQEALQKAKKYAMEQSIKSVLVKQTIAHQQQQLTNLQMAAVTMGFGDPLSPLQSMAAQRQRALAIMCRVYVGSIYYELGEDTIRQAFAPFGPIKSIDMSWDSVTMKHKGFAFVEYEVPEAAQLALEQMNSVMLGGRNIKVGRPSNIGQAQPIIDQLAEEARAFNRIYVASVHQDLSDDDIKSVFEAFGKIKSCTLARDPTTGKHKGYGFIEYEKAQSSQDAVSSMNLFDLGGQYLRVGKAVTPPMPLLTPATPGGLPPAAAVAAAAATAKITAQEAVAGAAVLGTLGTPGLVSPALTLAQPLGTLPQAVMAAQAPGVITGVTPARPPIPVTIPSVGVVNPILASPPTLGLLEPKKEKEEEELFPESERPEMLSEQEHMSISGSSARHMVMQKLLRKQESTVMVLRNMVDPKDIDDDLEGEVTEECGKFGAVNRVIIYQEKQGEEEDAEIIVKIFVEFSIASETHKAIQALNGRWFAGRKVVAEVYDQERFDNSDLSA
Sequence of UniProt P60673 (P60673 whole entry, looked up): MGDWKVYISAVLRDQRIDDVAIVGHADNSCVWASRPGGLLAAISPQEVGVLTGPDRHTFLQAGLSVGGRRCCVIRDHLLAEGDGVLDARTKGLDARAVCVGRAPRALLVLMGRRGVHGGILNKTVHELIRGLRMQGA

| Target | log2 fold change |
| --- | --- |
| PGRMC1 (UniProt O00264) | 0.014 |
| PHOSPHO2 (UniProt C9JD35) | 0.004 |
| PHLDB1 (UniProt Q86UU1) | 0.128 |
| PUF60 (UniProt Q9UHX1) | 0.002 |
| PCBP2 (UniProt F8VRH0) | 0.006 |
| PHC1 (UniProt P78364) | 0.151 |
| PHOSPHO2 (UniProt Q8TCD6) | 0.001 |
| PCBP2 isoform 8 (UniProt Q15366) | 0.054 |
| PRIMPOL (UniProt Q96LW4) | -0.028 |
| POLR2G (UniProt P62487) | -0.03 |
| PTPN7 isoform 3 (UniProt P35236) | -0.044 |
| PDIA4, A0A499FI48 | 0.045 |
| PITRM1 isoform 2 (UniProt Q5JRX3) | -0.011 |
| NA (UniProt Q4G0T1) | -0.036 |
| PPP3CA isoform 2 (UniProt Q08209) | -0.025 |
| PRKDC (UniProt P78527) | 0.207 |
| PIP5K1A (UniProt Q99755) | 0.047 |
| PTGS1 isoform 6 (UniProt P23219) | 0.003 |
| PGGT1B (UniProt P53609) | -0.029 |
| PRADC1 (UniProt Q9BSG0) | -0.012 |
| PNPLA4 (UniProt P41247) | -0.093 |
| PPP1R11 (UniProt O60927) | 0.028 |
| PFN3 (UniProt P60673) | -0.142 |
| PLXND1 (UniProt Q9Y4D7) | 0.018 |
| PYGO2 (UniProt Q9BRQ0) | -0.003 |
| PUM1 isoform 3 (UniProt Q14671) | -0.004 |
| PRG4 (UniProt Q92954) | -0.145 |

compound: c1cn2cc(-c3ccc4cn[nH]c4c3)nc(Nc3ccc(N4CCOCC4)cc3)c2n1 [entospletinib]; assay: as above
Summary of the method: as §1

| Target | log2 fold change |
| --- | --- |
| PGRMC1 (UniProt O00264) | -0.02 |
| PRR4 (UniProt Q16378) | 0.302 |
| PECR (UniProt Q9BY49) | 0.115 |
| PHOSPHO2 (UniProt C9JD35) | 0.155 |
| PHLDB1 (UniProt Q86UU1) | 0.008 |
| PUF60 (UniProt Q9UHX1) | 0.002 |
| PHC1 (UniProt P78364) | 0.073 |
| PHOSPHO2 (UniProt Q8TCD6) | -0.116 |
| PCBP2 isoform 8 (UniProt Q15366) | -0.091 |
| PRIMPOL (UniProt Q96LW4) | 0.029 |
| POLR2G (UniProt P62487) | 0.014 |
| POLR2F (UniProt U3KPV3) | -0.113 |
| PPP2R3C (UniProt Q969Q6) | 0.074 |
| PTPN7 isoform 3 (UniProt P35236) | -0.008 |
| PFN1 (UniProt I3L3D5) | -0.194 |
| PITRM1 isoform 2 (UniProt Q5JRX3) | 0.002 |
| PHF14 (UniProt O94880) | 0.039 |
| PPP3CA isoform 2 (UniProt Q08209) | 0.066 |
| PRKDC (UniProt P78527) | 0.013 |
| PPME1 (UniProt Q9Y570) | -0.063 |
| PTGS1 isoform 6 (UniProt P23219) | -0.017 |
| PGGT1B (UniProt P53609) | -0.054 |
| PPP1R14C (UniProt Q8TAE6) | -0.046 |
| PCBP2 (UniProt F8W0G4) | -0.088 |
| PNPLA4 (UniProt P41247) | -0.046 |
| PPP1R11 (UniProt O60927) | -0.029 |
| PFN3 (UniProt P60673) | -0.134 |
| PYGO2 (UniProt Q9BRQ0) | 0.269 (active) |
| PUM1 isoform 3 (UniProt Q14671) | -0.009 |
| PTK2 isoform 2 (UniProt Q05397) | 0.007 |
